Results: PubChem BioAssay (NCI)
Compounds without any hit were thinned out: in the full panel of roughly 83,000, 20% have a hit.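 Negative percent growth values reflect cell death: -40 means 40% of the cells present at the start died, and -100 means all died.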 A number with no mark means an inactive call. The source made the active and inactive calls. The calls were made as follows: active = growth percent below 10; inactive = the rest.

Columns and labels:
Assay in all cases: NCI-60 one-dose screen, 48 h (100 = growth as untreated, 0 = no growth, -100 = all killed)
Settings in all cases: 10 µM
[1] = tested on: NCI-H23 lung
[2] = tested on: NCI-H226 lung
[3] = tested on: NCI-H322M lung
[4] = tested on: HOP-62 NSCLC
[5] = tested on: NCI-H460 lung
[6] = tested on: NCI-H522 lung
[7] = tested on: A549/ATCC NSCLC
[8] = tested on: 786-0 renal
[9] = tested on: COLO 205 colon

Row | SMILES | growth [1] | growth [2] | growth [3] | growth [4] | growth [5] | growth [6] | growth [7] | growth [8] | growth [9]
1 | Nc1nc(N)c(N=Nc2ccc(C(=O)O)cc2)c(N)n1 | 99.6% | 108% | 104% | 106% | 117% | -5.11% (active) | 51.8% | 107% | 117%
2 | O=C1C=C(Nc2ccc([N+](=O)[O-])cc2)c2ccccc2C1=O | 30.1% | 77.6% | 75.3% | 51.9% | 46.4% | 21.5% | 33.3% | 66.6% | 105%
3 | NC(C(=O)O)C(O)c1ccco1 (stereo not drawn) | 108% | 96.6% | 107% | 104% | 108% | 137% | 102% | 98.3% | 102%
4 | CC1SC(N)=NC1=O (stereo not drawn) | 94.8% | 107% | 114% | 79.5% | 115% | 97.5% | 102% | 95.3% | 138%
5 | O=C(Cc1ccccc1)Cc1ccccc1 | 103% | 100% | 104% | 110% | 102% | 97% | 96% | 95.2% | 110%
6 | S=c1[nH]ccn1-c1ccccc1Cl | 112% | 113% | 133% | 112% | 117% | -30.9% (active) | 53.8% | 109% | 117%
7 | Cc1ccc(Cl)cc1NC(=O)N(C)CCO | 110% | 115% | 116% | 109% | 108% | -7.39% (active) | 59.5% | 109% | 144%
8 | O=C(N/N=C/c1ccccc1O)Nc1nn[nH]n1 | 106% | 96.4% | 97% | 111% | 102% | 95.4% | 108% | 108% | 109%
9 | C/C(O)=C(\C=N\C(N)=S)C(=O)Nc1ccccc1 | 94.5% | 87.1% | 104% | 90.9% | 99.9% | 83.7% | 100% | 105% | 104%
10 | O=C(CCl)N1CCN(C/C=C/c2ccccc2)CC1 | 101% | 79.8% | 109% | 97.2% | 98.1% | -80.4% (active) | 108% | 101% | 108%
11 | C/C(=N\O)C1(O)CCCCC1 | 99.5% | 97.7% | 87.6% | 106% | 98.3% | 92.8% | 102% | 99% | 99.4%
12 | CC(C)(C)c1cc(O)c(C(C)(C)C)cc1O | 96.3% | 67.8% | 100% | 105% | 96.3% | 63.3% | 87.4% | 95.8% | 108%
13 | COc1ccccc1NC(=O)c1cc2cc(Br)ccc2cc1O | 4.53% (active) | 8.51% (active) | 22.6% | 6.34% (active) | 2.06% (active) | -24.5% (active) | 3.54% (active) | 14.1% | 50.8%
14 | COC(=O)c1ccccc1Br | 107% | 104% | 95.6% | 77.9% | 107% | 94.2% | 103% | 97% | 116%
15 | COc1cc2nc3cc([N+](=O)[O-])ccc3c(Cl)c2cc1OC | 98.6% | 56.3% | 103% | 111% | 109% | 70.7% | 95.7% | 104% | 112%
16 | C#Cc1cccc(NC(=O)c2ccc(Cl)cc2Cl)c1 | 102% | 104% | 98.3% | 108% | 105% | 74.4% | 48.7% | 99.9% | 128%

Row | SMILES | growth [1] | growth [2] | growth [3] | growth [4] | growth [5] | growth [6] | growth [7] | growth [8] | growth [9]
17 | COc1cc2c3c(n(C)c(=O)c2cc1OC)-c1cc2c(cc1C3=O)OCO2 | 71.9% | 66.9% | 89.9% | 45.1% | 29.3% | 1.48% (active) | 81.8% | 77.1% | 72.5%
18 | Cc1cc2nc(CO)[nH]c2cc1C | 105% | 108% | 113% | 99.4% | 114% | 96.9% | 90.9% | 107% | 103%
19 | COc1ccc(Oc2c(I)cc(CC(NC(C)=O)C(=O)O)cc2I)cc1 (stereo not drawn) | 61.9% | 73% | 102% | 80.9% | 104% | 103% | 87.3% | 71.7% | 108%
20 | CCCC[P+](c1ccccc1)(c1ccccc1)c1ccccc1 | 44.4% | 67% | 95.1% | 80.2% | 53.4% | 39.6% | 53.7% | 98.9% | 32.2%
21 | Nc1ccc(N=Nc2ccc(O)cc2)c(N)n1 | 91.2% | 75.8% | 97.4% | 99.7% | 84.1% | 47% | 69.2% | 65.3% | 109%
22 | CCOC(=O)Nc1cc2c(c(N)n1)N=C(c1ccccc1)CO2 | 34.8% | 39.6% | 15.3% | 50% | 8.86% (active) | -13.9% (active) | 23.3% | 39.1% | 6.19% (active)
23 | Cc1ccc(C(O)C2CC2)cc1 (stereo not drawn) | 103% | 91.9% | 97.1% | 106% | 103% | 107% | 95.9% | 103% | 110%
24 | O=C(CCl)Nc1ccc2c(c1)C(=O)c1ccc(NC(=O)CCl)cc1C2=O | -68.7% (active) | -11.6% (active) | -36.5% (active) | -64.7% (active) | -45.9% (active) | -65.2% (active) | 0.12% (active) | -66.9% (active) | -50.8% (active)
25 | Cc1cccc([N+](=O)[O-])c1Cl | 96.4% | 98.2% | 105% | 103% | 108% | 116% | 104% | 102% | 109%
26 | CC1=C(/C=C/C(C)=C/C=C/C(C)=C/CO)C(C)(C)CCC1 | 102% | 104% | 105% | 104% | 117% | 105% | 102% | 103% | 110%
27 | CCCCC1C(=O)N(c2ccccc2)N(c2ccccc2)C1=O | 109% | 95.8% | 99.9% | 99.3% | 114% | 102% | 106% | 98.5% | 106%
28 | CCCCC/C=N/Nc1nc(C)cc(=O)[nH]1 | 98.7% | 97.5% | 100% | 117% | 107% | 112% | 86.8% | 102% | 121%
29 | C=C[Si](OC(C)=O)(OC(C)=O)OC(C)=O | 106% | 111% | 87.6% | 89.5% | 103% | 88.7% | 104% | 98.5% | 107%
30 | NCC(=O)CCC(=O)O | 93.8% | 99.2% | 107% | 99.1% | 115% | 107% | 99.1% | 103% | 116%
31 | COc1ccc(C)cc1OC | 96.4% | 98.8% | 88.8% | 102% | 107% | 104% | 96.9% | 105% | 113%
32 | COc1cc(/C=N\Nc2ccccc2)ccc1OC(=O)c1ccccc1 | 79.5% | 74.9% | 59.8% | 77.8% | 44.2% | 20.6% | 68.6% | 78.4% | 84.8%
